Active and inactive are the calls of the source. Calls follow the shape of the dose curve; as a rule, active = well fitted curve in the direction sought with a large enough effect in the repeat runs; inconclusive = weak or mixed curves; inactive = flat fitted curve, though single readings scatter.
How the values were obtained:
[1] = qHTS assay to test for compound auto fluorescence at 535 nm (green) in HEK293 cells (AID 720680)
[2] = qHTS assay to test for compound auto fluorescence at 460 nm (blue) in HEK293 cell free culture (AID 720681)
Outline: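 Test compounds were pinned into cell-free culture medium (DMEM with 10% FBS) and fluorescence was read directly at Ex/Em 405/460 nm. Signals were expressed as fluorescence equivalents of triamterene, with DMSO vehicle as control.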

[3] = qHTS assay to test for compound auto fluorescence at 535 nm (green) in HEK293 cell free culture (AID 720682)
Outline: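 DMEM + 10% FBS, cell-free; cpd or DMSO pinned in; Ex485/Em535 read; output as fluorescein-equivalent signal.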

[4] = qHTS assay to test for compound auto fluorescence at 590 nm (red) in HEK293 cell free culture (AID 720683)
Outline: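 Tox21 10K library compounds were pinned into cell-free DMEM with 10% FBS and fluorescence was read at excitation 540 nm. Activity is expressed as Rose Bengal sodium equivalency.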

[5] = qHTS assay to test for compound auto fluorescence at 590 nm (red) in HepG2 cell free culture (AID 720684)
Outline: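 Measured in medium alone (MEM containing 10% FBS) following pintool addition of compound; emission at 590 nm with 540 nm excitation, referenced to Rose Bengal sodium.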

[6] = qHTS assay to test for compound auto fluorescence at 460 nm (blue) in HepG2 cell free culture (AID 720685)
Outline: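 Compound (23 nL) or DMSO pinned into cell-free MEM with 10% FBS; blue fluorescence read at 405/460 nm excitation/emission, expressed as auto-fluorescence equivalency to triamterene.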

[7] = qHTS assay to test for compound auto fluorescence at 535 nm (green) in HepG2 cell free culture (AID 720686)
[8] = qHTS assay to test for compound auto fluorescence at 460 nm (blue) in HepG2 cells (AID 720687)
Outline: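 Cells (2,000/well in MEM with 10% FBS) attached overnight at 37 C, then were exposed to compound or DMSO for 1 hr at 37 C, 5% CO2. Fluorescence read at Ex/Em 405/460 nm, expressed as triamterene-equivalent signal.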
% is scaled to controls: 0 for no effect and ±100 for the full control effect.

C/C=C1/C(=O)C[C@H]2[C@@H]3CCC4=CC(=O)CC[C@]4(C)[C@H]3CC[C@]12C
inactive: outcome [1] | Potency [2] | outcome [3] | Potency [4] | Potency [5] | Potency [6] | Potency [7] | Potency [8]

Cc1cc(C2CCCCC2)n(O)c(=O)c1
inactive: fluorescence, % of fluorescein [1] 0.0799% [at 18.6 µM] | fluorescence, % of fluorescent control [2] -0.0092% [at 18.6 µM] | activity change [3] 0.0414% [at 18.6 µM] | fluorescence, % of fluorescent control [4] 0.0163% [at 18.6 µM] | fluorescence, % of Rose Bengal [5] -0.0195% [at 18.6 µM] | fluorescence, % of fluorescent control [6] 0.0075% [at 18.6 µM] | fluorescence, % of fluorescein control [7] 0.005% [at 18.6 µM] | fluorescence, % of fluorescent control [8] 0.0031% [at 18.6 µM]

CC(C)(C)C(=O)OCOC(=O)C1N2C(=O)CC2S(=O)(=O)C1(C)C (configuration not stated)
inactive: outcome [1] | Potency [2] | outcome [3] | Potency [4] | Potency [5] | Potency [6] | Potency [7] | Potency [8]

Cc1cc(O)c(C(C)(C)C)cc1C(C)(C)C
inactive: outcome [1] | Potency [2] | outcome [3] | Potency [4] | Potency [5] | Potency [6] | Potency [7] | Potency [8]

CCCCCCCCCCCCCCCC(=O)OC[C@H](O)[C@H]1OC(=O)C(O)=C1O
inactive: outcome [1] | Potency [2] | outcome [3] | Potency [4] | Potency [5] | Potency [6] | Potency [7] | Potency [8]

Cc1[nH]nc2c1N=C(c1ccccc1Cl)c1cc([N+](=O)[O-])ccc1N2
inactive: outcome [1] | Potency [2] | outcome [3] | Potency [4] | Potency [5] | Potency [6] | Potency [7] | Potency [8]

C=CC(=O)OCC(CO)(COC(=O)C=C)COC(=O)C=C
inactive: outcome [1] | Potency [2] | outcome [3] | Potency [4] | Potency [5] | Potency [6] | Potency [7] | Potency [8]

NC(=O)N1C(=O)C(C(=O)c2cc(Cl)cs2)c2cc(F)c(Cl)cc21 (configuration not stated)
inactive: outcome [1] | Potency [2] | outcome [3] | Potency [4] | Potency [5] | Potency [6] | Potency [7] | Potency [8]

Oc1c(Cl)cc(Cl)c2cccnc12
inactive: outcome [1] | Potency [2] | outcome [3] | Potency [4] | Potency [5] | Potency [6] | Potency [7] | Potency [8]

NNc1nc(-c2ccc(N)cc2)cs1
inactive: outcome [1] | Potency [2] | outcome [3] | Potency [4] | Potency [5] | Potency [6] | Potency [7] | Potency [8]

Oc1cccc(-c2c3nc(c(-c4cccc(O)c4)c4ccc([nH]4)c(-c4cccc(O)c4)c4nc(c(-c5cccc(O)c5)c5ccc2[nH]5)CC4)C=C3)c1
inactive: outcome [1] | Potency [2] | outcome [3] | Potency [4] | Potency [5] | Potency [6] | Potency [7] | Potency [8]

O=[N+]([O-])c1cc(Cl)c(Cl)c(Cl)c1Cl
inactive: outcome [1] | Potency [2] | outcome [3] | Potency [4] | Potency [5] | Potency [6] | Potency [7] | Potency [8]

O=C1C=CC(=O)N1c1ccc(Cc2ccc(N3C(=O)C=CC3=O)cc2)cc1
inactive: outcome [1] | Potency [2] | outcome [3] | Potency [4] | Potency [5] | Potency [6] | Potency [7] | Potency [8]

CC[C@H]1O[C@]2(CC[C@@H]1C)C[C@@H]1C[C@@H](C/C=C(\C)C[C@@H](C)/C=C/C=C3\CO[C@@H]4[C@H](O)C(C)=C[C@@H](C(=O)O1)[C@]34O)O2
inactive: outcome [1] | Potency [2] | outcome [3] | Potency [4] | Potency [5] | Potency [6] | Potency [7] | Potency [8]

CCCCCCCCCCCCc1ccc(O)cc1
inactive: outcome [1] | Potency [2] | outcome [3] | Potency [4] | Potency [5] | Potency [6] | Potency [7] | Potency [8]

OC1(c2ccc(Cl)c(C(F)(F)F)c2)CCN(CCCC(c2ccc(F)cc2)c2ccc(F)cc2)CC1
inactive: outcome [1] | Potency [2] | outcome [3] | Potency [4] | Potency [5] | Potency [6] | Potency [7] | Potency [8]

CCCCCCCCCCCC(=O)NCCCN(C)C
inactive: outcome [1] | Potency [2] | outcome [3] | Potency [4] | Potency [5] | Potency [6] | Potency [7] | Potency [8]

CCCN(CCC)c1c([N+](=O)[O-])cc(C(F)(F)F)c(N)c1[N+](=O)[O-]
inactive: outcome [1] | Potency [2] | outcome [3] | Potency [4] | Potency [5] | Potency [6] | Potency [7] | Potency [8]

O=C(Nc1cccc(Cl)c1)OCC#CCCl
inactive: outcome [1] | Potency [2] | outcome [3] | Potency [4] | Potency [5] | Potency [6] | Potency [7] | Potency [8]

[O-][n+]1ccccc1SSc1cccc[n+]1[O-]
inactive: outcome [1] | Potency [2] | outcome [3] | Potency [4] | Potency [5] | Potency [6] | Potency [7] | Potency [8]

Oc1ccc(N=Nc2ccccc2)cc1
inactive: outcome [1] | Potency [2] | outcome [3] | Potency [4] | Potency [5] | Potency [6] | Potency [7] | Potency [8]

CCCCCCCCCCCCCCCCCC[N+](C)(C)C
inactive: outcome [1] | Potency [2] | outcome [3] | Potency [4] | Potency [5] | Potency [6] | Potency [7] | Potency [8]

O=C(O)c1c(Cl)cccc1Cl
inactive: outcome [1] | Potency [2] | outcome [3] | Potency [4] | Potency [5] | Potency [6] | Potency [7] | Potency [8]

CCCCN1CCCC[C@H]1C(=O)Nc1c(C)cccc1C
inactive: outcome [1] | Potency [2] | outcome [3] | Potency [4] | Potency [5] | Potency [6] | Potency [7] | Potency [8]

From PubChem BioAssay (Tox21)
